Composite z-score and z-score data for 16 molecules are collected here from PubChem BioAssay.

A short description of test [1]: small molecules captured by biotinylated probe aFSTL3 – biochemical, small-molecule microarray, fluorescence 635/667, stem cell growth factor project, primary screen (AID 1064).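 Further: measures binding of the biotinylated anti-FSTL3 antibody to printed compounds.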 Particulars: higher = more signal.
The nature of test [2]: binders from COS7 lysate, DM2A8 probe, primary screen, torsin A project, cell lysate, small-molecule microarray, fluorescence 635/667 (AID 1065). Particulars: higher = more signal, COS7 lysate expressing mutant human TOR1A.
Test [3] can be described thus: small molecules captured by biotinylated probe aFGF2 – biochemical, small-molecule microarray, fluorescence 635/667, stem cell growth factor project, primary screen (AID 1067).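 Further: measures binding of biotinylated aFGF2 protein to printed compounds on slides; z-score merges feature fluorescence and signal-to-noise across triplicate slides.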 Particulars: higher = more signal.
Test [4] can be described thus: small molecules captured by biotinylated probe aFGF10 – biochemical, small-molecule microarray, fluorescence 635/667, stem cell growth factor project, primary screen (AID 1071).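 Further: score merges 667 nm spot intensity and signal to noise from triplicate slides.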 Particulars: higher = more signal.
For test [5], the target named is Neurogenic locus notch homolog protein 2 (Homo sapiens) (UniProt Q04721). The test can be described thus: small molecules binding Notch2 protein – biochemical, small-molecule microarray, 635 nm fluorescence, stem cell growth factors, primary screen (AID 1073). As to conditions: higher = more signal.
Sequence of Neurogenic locus notch homolog protein 2 (Homo sapiens) (Q04721 whole entry, looked up, canonical isoform): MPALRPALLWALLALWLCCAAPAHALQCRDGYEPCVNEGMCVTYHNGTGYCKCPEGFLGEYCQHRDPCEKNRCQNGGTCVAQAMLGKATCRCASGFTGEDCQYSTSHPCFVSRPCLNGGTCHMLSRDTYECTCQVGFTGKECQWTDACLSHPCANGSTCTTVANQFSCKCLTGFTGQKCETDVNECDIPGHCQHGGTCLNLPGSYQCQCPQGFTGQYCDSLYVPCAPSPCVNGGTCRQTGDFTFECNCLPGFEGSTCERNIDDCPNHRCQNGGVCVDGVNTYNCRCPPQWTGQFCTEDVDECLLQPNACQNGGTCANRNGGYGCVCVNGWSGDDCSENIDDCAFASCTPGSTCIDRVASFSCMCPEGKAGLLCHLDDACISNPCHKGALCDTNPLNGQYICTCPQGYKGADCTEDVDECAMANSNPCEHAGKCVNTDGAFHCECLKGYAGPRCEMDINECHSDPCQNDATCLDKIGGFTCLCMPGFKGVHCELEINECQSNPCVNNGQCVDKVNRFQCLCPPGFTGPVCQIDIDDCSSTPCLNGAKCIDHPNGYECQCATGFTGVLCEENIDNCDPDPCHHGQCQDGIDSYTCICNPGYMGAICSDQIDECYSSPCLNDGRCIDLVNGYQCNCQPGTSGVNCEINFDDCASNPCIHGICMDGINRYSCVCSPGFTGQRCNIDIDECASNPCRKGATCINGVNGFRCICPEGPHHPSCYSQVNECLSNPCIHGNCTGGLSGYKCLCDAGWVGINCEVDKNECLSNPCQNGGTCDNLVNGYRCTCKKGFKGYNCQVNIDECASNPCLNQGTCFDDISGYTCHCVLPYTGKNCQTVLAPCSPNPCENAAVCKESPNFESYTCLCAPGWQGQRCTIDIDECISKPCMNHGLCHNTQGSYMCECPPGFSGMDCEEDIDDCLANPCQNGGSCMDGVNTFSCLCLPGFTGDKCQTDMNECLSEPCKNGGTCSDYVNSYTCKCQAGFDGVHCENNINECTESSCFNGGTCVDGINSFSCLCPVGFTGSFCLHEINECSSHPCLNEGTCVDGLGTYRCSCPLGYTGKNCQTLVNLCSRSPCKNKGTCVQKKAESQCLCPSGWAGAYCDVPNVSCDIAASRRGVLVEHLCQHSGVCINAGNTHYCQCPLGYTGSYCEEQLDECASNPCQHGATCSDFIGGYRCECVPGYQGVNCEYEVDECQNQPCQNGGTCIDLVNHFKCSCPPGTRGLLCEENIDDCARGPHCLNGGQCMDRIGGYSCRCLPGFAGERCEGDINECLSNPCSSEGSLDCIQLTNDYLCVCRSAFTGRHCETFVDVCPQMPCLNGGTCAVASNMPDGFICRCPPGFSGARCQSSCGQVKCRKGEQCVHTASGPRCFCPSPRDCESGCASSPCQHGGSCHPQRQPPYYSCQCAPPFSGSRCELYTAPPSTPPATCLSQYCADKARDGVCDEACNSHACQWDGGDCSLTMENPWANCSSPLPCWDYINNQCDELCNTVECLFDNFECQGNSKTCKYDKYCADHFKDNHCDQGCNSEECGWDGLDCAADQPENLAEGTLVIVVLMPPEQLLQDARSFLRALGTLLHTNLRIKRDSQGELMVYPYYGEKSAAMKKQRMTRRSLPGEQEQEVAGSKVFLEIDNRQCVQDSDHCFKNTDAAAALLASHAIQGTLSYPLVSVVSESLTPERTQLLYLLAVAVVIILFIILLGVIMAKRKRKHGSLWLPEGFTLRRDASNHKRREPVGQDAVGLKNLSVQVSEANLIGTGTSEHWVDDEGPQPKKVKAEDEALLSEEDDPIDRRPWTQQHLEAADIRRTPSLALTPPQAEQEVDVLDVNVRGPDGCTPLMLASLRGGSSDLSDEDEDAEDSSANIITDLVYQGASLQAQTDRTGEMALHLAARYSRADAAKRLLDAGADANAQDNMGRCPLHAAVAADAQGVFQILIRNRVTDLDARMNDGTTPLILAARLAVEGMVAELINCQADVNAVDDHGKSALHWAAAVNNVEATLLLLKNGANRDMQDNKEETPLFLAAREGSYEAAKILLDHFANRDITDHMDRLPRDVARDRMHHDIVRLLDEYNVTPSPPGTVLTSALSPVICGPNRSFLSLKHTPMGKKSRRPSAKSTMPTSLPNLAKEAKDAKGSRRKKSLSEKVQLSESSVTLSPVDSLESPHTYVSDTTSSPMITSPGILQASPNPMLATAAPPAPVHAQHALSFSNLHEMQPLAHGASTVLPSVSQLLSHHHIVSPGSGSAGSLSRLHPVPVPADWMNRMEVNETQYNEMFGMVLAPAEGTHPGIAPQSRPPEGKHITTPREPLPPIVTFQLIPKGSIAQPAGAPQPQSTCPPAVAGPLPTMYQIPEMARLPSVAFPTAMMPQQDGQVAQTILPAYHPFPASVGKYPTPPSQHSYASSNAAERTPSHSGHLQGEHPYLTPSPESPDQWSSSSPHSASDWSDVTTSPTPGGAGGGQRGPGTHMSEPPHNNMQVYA
Test [6] addresses Pro-neuregulin-1, membrane-bound isoform (Homo sapiens) (UniProt Q02297). The test can be described thus: small molecules binding neuregulin-1 protein – biochemical, small-molecule microarray, fluorescence 635/667, psychiatric disease protein project, primary screen (AID 1075).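 Further: score combines 667 nm spot fluorescence with signal to noise.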 Particulars: NRG1 binding, 635 nm fluorescence, higher = more signal.
Test [7] relates to Neuregulin-1 EGF-like domain. Briefly: small molecules binding NRG1 EGF domain – biochemical, small-molecule microarray, 635 nm fluorescence, primary screen (AID 1081).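 Further: binding of the protein to compounds printed on small-molecule microarray slides.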 As to conditions: higher = more signal.
Test [8] in a line: FRG1 expression reporter modulators in myotubes – cell-based, C2C12 myotubes, firefly/Renilla luciferase, luminescence, FRG1 inhibition for FSHD, primary screen (AID 1084). As to conditions: FRG1 promoter luciferase, higher = more signal, called active from +8 up or from −8 down.
A short description of test [9]: small molecules captured by biotinylated probe aFST – biochemical, small-molecule microarray, fluorescence 635/667, stem cell growth factor project, primary screen (AID 1086).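 Further: score merges 667 nm fluorescence with signal-to-noise of each printed compound spot.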 As to conditions: higher = more signal.
The nature of test [10]: binders of probe aHhip on microarray, primary screen, stem cell growth factor project, biochemical, small-molecule microarray, fluorescence 635/667 (AID 1087).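 Further: score merges spot fluorescence at 667nm with spot signal to noise ratio.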 As to conditions: higher = more signal.

Active and inactive are the calls of the source.

Sequence of Pro-neuregulin-1, membrane-bound isoform (Homo sapiens) (Q02297 whole entry, looked up, the tested form may be a part, canonical isoform): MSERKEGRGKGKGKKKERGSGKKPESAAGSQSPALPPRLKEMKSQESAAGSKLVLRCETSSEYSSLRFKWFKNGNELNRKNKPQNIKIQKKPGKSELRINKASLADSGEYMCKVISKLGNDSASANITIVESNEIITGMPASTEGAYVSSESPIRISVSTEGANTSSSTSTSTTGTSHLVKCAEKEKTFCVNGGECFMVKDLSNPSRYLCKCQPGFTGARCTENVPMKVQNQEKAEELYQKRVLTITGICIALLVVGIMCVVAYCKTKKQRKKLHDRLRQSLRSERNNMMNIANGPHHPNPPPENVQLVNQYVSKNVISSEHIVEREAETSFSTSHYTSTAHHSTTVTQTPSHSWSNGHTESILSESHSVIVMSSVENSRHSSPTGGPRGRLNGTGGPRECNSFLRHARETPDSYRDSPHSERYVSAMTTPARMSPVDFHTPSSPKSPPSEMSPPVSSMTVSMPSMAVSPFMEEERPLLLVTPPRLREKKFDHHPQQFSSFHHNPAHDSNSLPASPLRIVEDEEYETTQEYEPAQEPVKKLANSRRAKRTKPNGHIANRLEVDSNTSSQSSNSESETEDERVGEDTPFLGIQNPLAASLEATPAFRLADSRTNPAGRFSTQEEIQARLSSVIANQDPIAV

For the molecule `COC(=O)c1c(CC[C@@H](CO)NC(=O)N2CCC[C@H]2Cn2cc(-c3ccccn3)nn2)oc(C(C)=O)c1C(=O)OC`, the composite z-score is -0.508 in test [1]; -0.0298 in test [2]; -0.1 in test [3]; 0.639 in test [4]; -0.357 in test [5]; 0.963 in test [6]. The results for the composite z-score in test [7], in [9] and in test [10] were 0.808, -0.0939 and -0.0427, respectively. Besides, in test [8], the z-score is 0.634 (inactive).
For the molecule `CCCCC(O)C1C=CC2C(=O)N(c3ccccc3)C(=O)C2N1Nc1ccccc1F` (stereo not given), the composite z-score in [1] is 1.12; in test [2], 0.0488; in test [3], 0.256; in [4] it was 0.516; in [5], 0.829; in test [6], 1.15. In addition, the composite z-score in test [7] stood at 1.2; in test [9], 1.75; in test [10] it was 0.953. For the same molecule, the z-score in test [8] is 0.221 (inactive).
As to `CCCCCC1=C2CNC(CCC)(C(=O)OC)C=C2C(C)C1=O` (stereo not given), the composite z-score in [1] is 0.327; in test [2] it was 0.0422; in [3], -0.0074; in test [4] it was 0.159; in test [5], 1.14; in test [6], 0.92. The composite z-score in [7] was 0.993; in [9], 0.21; in test [10], 1.96. Besides, the z-score in [8] is 0.488 (inactive).
Take `COCCOC(=O)N1C(=O)[C@@]2(c3cc(C#Cc4ccc(OC)cc4)ccc31)[C@H](C(=O)N1CCCCCCC1)[C@H]1C(=O)O[C@H](c3ccccc3)[C@H](c3ccccc3)N1[C@@H]2c1ccc(OCCO)cc1`: the composite z-score was 2.85 in [1]; 1.49 in [2]; 0.233 in test [3]; 0.662 in [4]; 0.845 in test [5]; 1.01 in test [6]. For the same molecule, the composite z-score in [7] was determined as 0.972; in test [9], 2.43; in [10], 3.2. Besides, the z-score in test [8] was -0.738 (inactive).
Consider `CC(=O)NCCCC[C@@H]1NC(=O)[C@@H]2C[C@H](C(=O)NCCCCN(C)C)[C@H](c3cccc(OCCO)c3)N2C1=O`, for which the composite z-score in test [1] was 0.123; in test [2], 0.537; in test [3], -0.108; in test [4] it was -0.107; in test [5], -0.569; in test [6], -0.283. For the same molecule, the composite z-score in test [7] was 1.12; in test [9] it was 0.571; in test [10], -0.236. Further, in test [8], the z-score was 3.26 (inactive).
For `C=C(C)C1C(=C)CN([C@H](CO)c2ccccc2)C1=O` (stereo not given in full), the composite z-score was 0.172 in test [1]; -0.605 in test [2]; -0.132 in test [3]; -0.205 in test [4]; -0.725 in [5]; -0.461 in test [6]. The composite z-score in test [7] is -0.708; in test [9], -0.0839; in [10], -0.0296. The z-score in test [8] is 0.0392 (inactive).
Regarding `CC(C)(C)OC(=O)CC[C@@]1(C(=O)NCCN2CCOCC2)N=C(c2ccc(OCCCO)cc2)O[C@@H]1c1ccccc1N=[N+]=[N-]`, the composite z-score in [1] came out at 0.793; in test [2], 0.122; in test [3], 0.0789; in [4], 1.01; in [5], 1.49; in test [6], 1.56. Also, the composite z-score in test [7] turned out to be 1.32; in test [9], 1.67; in [10] it was 0.232. In addition, in [8], the z-score was 4.07 (inactive).
Consider `O=C1O[C@H](c2ccccc2)[C@H](c2ccccc2)N2[C@H]1[C@@H](C(=O)O)[C@]1(C(=O)Nc3ccc(C#CCCO)cc31)[C@H]2c1ccc(O)cc1`, for which the composite z-score was 1.32 in [1]; 0.502 in test [2]; 0.0248 in test [3]; -0.0925 in test [4]; -0.665 in [5]; 0.957 in test [6]. Further, the composite z-score was found to be 0.708 in [7], 0.481 in [9] and 0.437 in test [10]. In addition, the z-score in test [8] is 0.482 (inactive).
For `CC(C)C[C@@H]1NC(=O)[C@H]2C[C@@H](C(=O)NCCCCCCN(C)C)[C@@H](c3ccc(O)cc3)N2C1=O`, the composite z-score is -0.0795 in test [1]; 1.44 in test [2]; -0.0366 in [3]; 1.16 in test [4]; 0.285 in test [5]; 0.717 in test [6]. The figures for the composite z-score in [7], in [9] and in test [10] were 1.48, 0.0151 and 0.0274, respectively. In addition, in test [8], the z-score is 3.69 (inactive).
For `C=C(COC)/C(=C/C[C@H](OC(=O)c1ccncc1)c1ccc(OCCO)cc1)c1cnc2ccccc2c1`, the composite z-score in test [1] was -0.219; in [2] it was 0.833; in test [3], 0.0485; in test [4] it was 0.97; in test [5], 1.57; in test [6], 1.4. The values for the composite z-score in test [7], in test [9] and in test [10] were 1.14, 1.14 and 0.12, respectively. Moreover, the z-score in [8] was 1.87 (inactive).
Turning to `COCCOC(=O)N1C(=O)[C@@]2(c3cc(C#CC4=CCCCC4)ccc31)[C@H](C(=O)N1CCc3cc(OC)c(OC)cc3C1)[C@H]1C(=O)O[C@H](c3ccccc3)[C@H](c3ccccc3)N1[C@@H]2c1ccc(OCCO)cc1`, the composite z-score in test [1] was -0.137; in test [2], 0.492; in test [3] it was -0.0094; in [4], 0.599; in test [5], 1.1; in [6], 0.101. Moreover, the composite z-score was 1.21 in [7], 0.533 in test [9] and -0.0121 in test [10]. Further, the z-score in test [8] was 0.235 (inactive).
On to `CC[C@@H]1C=C(C(=O)O)[C@H](c2ccco2)N1S(=O)(=O)c1ccc(C)cc1`, for which the composite z-score in [1] is 0.001; in [2], 0.0518; in test [3], -0.0141; in test [4], -0.214; in [5] it was -0.974; in [6] it was 0.179. The values for the composite z-score in test [7], in test [9] and in test [10] were 0.504, 0.545 and -0.0391, respectively. For the same molecule, the z-score in [8] was 0.0623 (inactive).
`COc1ccc([Si](C)(C)[C@H]2[C@H](CCn3cc([C@H](O)c4ccccc4)nn3)O[C@@]3(C(=O)N(Cc4cccc(N5CCOC5=O)c4)c4ccccc43)[C@@H]2C)cc1`: the composite z-score was -0.218 in test [1]; 0.071 in test [2]; -0.003 in test [3]; 0.29 in [4]; 0.401 in test [5]; 0.209 in test [6]. Further, the composite z-score in [7] is 1.04; in test [9], -0.0127; in test [10] it was 0.155. Moreover, in [8], the z-score was -0.955 (inactive).
For the molecule `COc1cc2c(cc1OC)CN(C(=O)[C@@H]1[C@H]3C(=O)O[C@H](c4ccccc4)[C@H](c4ccccc4)N3[C@H](c3ccc(O)cc3)[C@@]13C(=O)Nc1ccc(C#CC4(O)CCCCCC4)cc13)CC2`, the composite z-score in [1] was -1.38; in test [2] it was 0.75; in test [3] it was -0.0197; in test [4], 0.763; in test [5] it was 1.18; in test [6] it was 1.73. The composite z-score in test [7] is 1.35; in test [9], 0.0629; in [10], -0.274. In addition, the z-score in [8] is 0.651 (inactive).
As to `CN1C2C=C(CCCO)C(C3C(=O)N(C(N)=O)C(=O)C32)C1c1ccc(CN2CCCC2)cc1` (stereo not given), the composite z-score in [1] was 0.0355; in test [2] it was -0.214; in [3], -0.143; in test [4] it was -0.0598; in test [5], -0.851; in test [6] it was -0.612. In addition, the composite z-score in test [7] is -0.24; in test [9], -0.887; in test [10], 0.141. Moreover, the z-score in [8] is 0.75 (inactive).
Turning to `CCOC(=O)C[C@H]1[C@H](OC(=O)c2cc3ccccc3oc2=O)[C@@H](NC(=O)Cc2ccc(OC)cc2)c2cc(OCCCO)ccc2N1C(=O)c1ccccc1`, the composite z-score in [1] is -0.356; in [2] it was 0.41; in test [3], -0.076; in test [4], 0.379; in test [5], 0.359; in [6], 0.199. For the same molecule, the composite z-score in test [7] is 0.385; in test [9] it was 0.164; in test [10] it was -0.199. Also, the z-score in [8] is 1.57 (inactive).
